aSyn 5UTR act = Activators via SNCA 5'UTR binding, MLPCN; alpha-synuclein 5'UTR reporter, activators screen; activity score, % (tested at 7.5 µM), hits read low; 300,000 compounds, 7.1% hits; AID 1814, 2009; in the data active = activity score below about -60%
Active calls of the source: *. A selection follows.

SMILES	aSyn 5UTR act
Cc1cc(-c2nnc(CSc3nnc(NC(=O)c4ccc(C(C)(C)C)cc4)s3)o2)ccc1[N+](=O)[O-]	-110.3*
Cc1cc2oc(C(=O)Nc3cccnc3)c(C)c2cc1C	-114.4*
COc1ccc(/C=C/C(=O)Nc2cccnc2Cl)cc1	-224.2*
CCOC(=O)N1CCC(Nc2ncnc3c2cnn3-c2ccc(Cl)cc2)CC1	-132.7*
CCN1CCN(c2nc3sc4c(c3c3ncnn23)CC(C)CC4)CC1 (stereo not drawn)	-63.9*
C=CCN1C(=O)/C(=C2/Sc3ccc(OC)cc3N2C)SC1=Nc1ccc(OC)cc1	-78.8*
Oc1c(CN2CCc3ccccc3C2)cc(Cl)c2cccnc12	90.8
CC(C)c1ccc(/C=C2\CC/C(=C\C=N\N(C)C)C2=O)cc1	-72.7*
NC(=O)c1ccccc1NC(=O)c1ccc2ccccc2c1	-138.8*
Cc1[nH]n(-c2ccccc2)c(=O)c1N=Nc1ccccc1O	50.0
O=C(c1cc2c(s1)-c1ccccc1OC2)N1CCCC1	-104.6*
CC1(C)CC(=O)C=C(c2ccc3[nH]ccc3c2)C1	-65.2*
O=C1C2C(C(=O)N1/N=C/c1cccc([N+](=O)[O-])c1)C1C=CC2C12CC2 (stereo not drawn)	-153.0*
CCCSc1nnc(-c2c[nH]c3ccccc23)n1C	-78.1*
CCC(=O)N1CCN(c2nc3ccc(Br)cc3s2)CC1	-116.8*
CC(=O)c1cccc(NC(=O)c2ccc3c(c2)CCCC3)c1	-132.2*
O=C(N/N=C/c1c(Cl)cccc1Cl)c1n[nH]c2c1CCCC2	-135.4*
CN(CC(=O)Nc1ccccc1Br)C(=O)c1cc2c(s1)CCCCC2	-120.7*
CCN=c1scc(-c2ccc(F)cc2)n1/N=C/c1ccccn1	-73.0*
C/C(=N\NC(=O)C(C)n1nc(C)c([N+](=O)[O-])c1C)c1ccccc1O (stereo not drawn)	77.8
CC(=O)Oc1c(Cl)cc(Cl)cc1/C=C/c1ccc2ccccc2n1	-205.2*
O=C(CCS(=O)(=O)c1cccs1)N1CCCC1	-124.5*
CCn1nnc2cc(C(=O)NCCc3ccccc3F)ccc21	63.0
Cc1ccc(NC(=O)Nc2cc(S(C)(=O)=O)ccc2Cl)cc1	-77.0*
CC(C)NC(=O)c1[nH]nc2c1CCc1ccccc1-2	-164.9*
SMILES	aSyn 5UTR act
O=C(CSc1ncc(-c2ccccc2)[nH]1)Nc1ccccc1F	-125.9*
S=C(N/N=C/c1ccc2c(c1)OCO2)NC1CC2CCC1C2 (stereo not drawn)	-128.0*
Cc1occc1C(=O)Nc1ccc(OCc2ccccc2)cc1	-146.9*
CCCn1nnc(NC(=S)NC(=O)c2cccs2)n1	-101.9*
CC(C)CCOCC(=O)Nc1cccc(C(=O)O)c1	-72.9*
NNC(=O)c1cccc(COc2cccc(Br)c2)c1	-86.4*
O=C(NNC(=S)Nc1ccccc1)c1cccc(Br)c1	-94.9*
O=C(Nc1ccc(N2CCCCC2)c(Cl)c1)c1cccnc1	-312.9*
CCCCCc1ccc(-c2ccc(OC)cc2)nc1	-122.7*
Cc1ccc2c(CC(=O)Nc3ccc(N4CCN(C)CC4)cc3C)coc2c1	-67.6*
CCOC(=O)C1(Cc2cccc(Cl)c2)CCCN(C(=O)c2cc(C)on2)C1 (stereo not drawn)	-72.1*
Cn1cccc1C(=O)OCc1ccc(C(C)(C)C)cc1	-140.9*
CC1CCCN(C(=O)CSc2nnc(-c3cccs3)o2)C1 (stereo not drawn)	-78.9*
CN1C2CCC1/C(=C\c1ccc(F)cc1)C(=O)/C2=C/c1ccc(F)cc1	-134.1*
Cn1cc(CCNC(=O)c2ccc3nc(Cc4ccccc4F)oc3c2)cn1	-116.3*
O=c1c(C=NCCN2CCNCC2)c(-c2ccccc2)[nH]n1-c1ccc([N+](=O)[O-])cc1	-93.9*
Cc1occc1C(=O)Nc1ccc(Br)cc1F	-165.3*
O=C(COc1ccccc1-c1ccccc1)NNC(=O)NC1CCCCC1	-83.1*
Nc1c(C(=O)Nc2ccc3c(c2)OCCO3)nnn1CCc1ccccc1	-126.4*
CCCCCCn1c(SCCC)nc2c1c(=O)[nH]c(=O)n2C	46.8
O=C(Nc1ccccc1)Nc1ccc2ccccc2n1	-89.1*
c1ccc(CSc2nccc(-c3ccco3)n2)cc1	-81.5*
C/C(=N\Nc1ccc([N+](=O)[O-])cc1)c1cc2ccccc2o1	-72.6*
CCC(CC)c1nnc(NC(=O)c2ccc3c(c2)OCO3)s1	-169.1*
CCOC(=O)c1cccc(NC(=O)c2ccc(NC(=O)c3ccco3)cc2)c1	-67.2*
SMILES	aSyn 5UTR act
CCn1c(O)c(C=Nc2ccccc2)sc1=S	-153.3*
CC(C)Oc1ccc(C(=O)NCc2cccs2)cc1	-84.7*
Cc1ccc(CC(=O)Nc2ncc([N+](=O)[O-])s2)cc1	-136.3*
CCOC(=O)C1(C)C=C(Nc2cccc(OC)c2)C(=O)N1c1ccccc1 (stereo not drawn)	-79.0*
C/C(=N\NC(=O)c1cccc(Cl)c1)C1C(=O)c2ccccc2C1=O	-119.9*
CC1=NN(C(N)=S)C(=O)C1N=Nc1ccc(C)cc1C (stereo not drawn)	-102.5*
Cc1cccc(NC(=O)c2sc3nc(N)c(C#N)cc3c2N)c1	-155.6*
CC1(C)CC(=O)c2c(O)cc(OCc3ccc(Br)cc3)cc2O1	-165.3*
CC(C)c1ccc(NC(=O)c2cccc(Br)c2)cc1	-174.5*
CC1CN(S(=O)(=O)c2ccc(C(=O)NCCCn3ccnc3)cc2)CC(C)O1 (stereo not drawn)	104.6
OCC1CCCN(C(=S)Nc2ccc(Oc3ccccc3)cc2)C1 (stereo not drawn)	-135.2*
CC(=O)c1ccc(NC(=O)c2ccc([N+](=O)[O-])o2)cc1	-355.4*
O=C(NC1CCCCC1)c1noc2c1CCCCC2	-90.2*
S=c1[nH]nc(Cn2c(-c3ccccn3)nc3ccccc32)n1-c1ccc2c(c1)OCCO2	-75.3*
COc1ccc(-c2nnc(SCC(=O)Nc3ccccc3OC)o2)cc1	-145.3*
CN=C1S/C(=C\c2ccc(SC)cc2)C(=O)N1C	-98.3*
O/N=C/c1ccn(-c2ccc(Br)cc2)c1	-84.1*
Cc1sc(NC(=O)c2ccco2)nc1-c1ccccc1	-94.6*
Cc1c(C(=O)Nc2cccc(F)c2)cnn1-c1ccccc1	-212.3*
Cc1cc(NC(=O)c2ccc3c(c2)OCCO3)ccc1NC(=O)c1ccco1	-66.2*
CCOc1ccc(NC(=O)N2CCC(c3ccc(C)cc3)C2)cc1 (stereo not drawn)	-67.4*
COc1ccc2cc(C(=O)/C=C/c3cc(OC)c(O)c(OC)c3)ccc2c1	-71.1*
C=CCNC(=O)c1cc2c(=O)n3ccccc3nc2s1	-218.5*
CN1CCc2c(sc3nc(SCC(=O)NCc4ccco4)n(-c4ccccc4)c(=O)c23)C1	-84.1*
COc1ccccc1CN1CC(C(=O)NCc2c(F)ccc(C)c2F)CCC1=O (stereo not drawn)	-72.0*
SMILES	aSyn 5UTR act
Cc1cc(C(=O)NC2Cc3ccccc3C2)c(C)o1	-136.6*
Cc1cc(NC(=O)c2ccc3nc(C)sc3c2)no1	-122.8*
O=c1c2c3c(sc2nc(NCCO)n1Cc1ccco1)CCCCC3	-118.0*
O=C(N/N=C/c1ccc([N+](=O)[O-])o1)c1ccc2c(c1)OCO2	93.6
COC(=O)/C(=C1/Oc2ccc(C)cc2S1)C(F)(F)F	-152.3*
CCOC(=O)N1CCN(C(=O)CCSc2ccccc2)CC1	-108.4*
COc1ccc2occ(C(=O)c3cccs3)c2c1	-241.9*
Clc1nc(CN2CCCCC2)nc2sc3c(c12)CCCC3	-67.7*
CCCn1c(N2CCN(CC(=O)c3c(C)n(C)c4ccc(OC)cc34)CC2)nc2c1c(=O)[nH]c(=O)n2C	62.6
COc1ccc(/C=N\NC(=O)C2CCCC2)cc1Br	-95.1*
O=C1CCCN1CCC(=O)N1CCCC(CO)(Cc2ccccc2)C1 (stereo not drawn)	-97.6*
Nn1c(SCc2ccccc2)nc2c(cnn2-c2ccccc2)c1=O	-89.8*
Cc1cc(C)c(C#N)c(SCc2nc3ccccc3[nH]2)n1	-172.6*
CCC1(C)Cc2c(sc(NC(=S)NC(=O)c3ccccc3)c2C#N)CO1 (stereo not drawn)	-145.5*
COC1=C(Nc2ccc(OC)cc2)C(=O)c2ccccc2C1=O	-161.5*
O=C(Nc1ccc(Cl)cc1Cl)c1ccc2c(=O)n3c(nc2c1)CCC3	-159.3*

From PubChem BioAssay
